Measurements from the supplement of paper PMC10981050.
Counter-ions that a name gives are not always drawn.

Each molecule was assayed on K562 (assay: cell viability relative to vehicle control; higher = less cytotoxic). Conditions: 10 µM; SRSF2 genotype: SRSF2 wt/wt.
How it was run: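 Each screen used CRISPR-edited mutant and wild-type clones from four leukaemia lines. Compounds were acoustically dispensed at a single 10 µM dose, and CellTiter-Glo luminescence was read after 48 h with the supernatant first removed. Viability was analysed in Genedata Screener and given as percent of the on-plate vehicle control.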

For `Cc1cc(=O)oc2c(C=O)c(O)ccc12`, which cell viability is on record?
The cell viability was 112%.

`Cc1oncc1C(=O)Nc1ccc(C(F)(F)F)cc1` [Leflunomide] was tested. Which cell viability did it give?
Its cell viability is 86.8%.

With `CCn1c(C(=O)N(C2CC2)C2CC2)cc2c3c(ncn3C)c(Nc3cc(C)n(C)n3)nc21` as the molecule, how does the cell viability read?
Its cell viability is 108%.

For `CC(/C=C1\SC(=S)N(CC(=O)O)C1=O)=C\c1ccccc1` [Epalrestat], which cell viability is on record?
Its cell viability is 107%.

`O=c1[nH]c(=O)n(C2CCCO2)cc1F` (stereo unspecified) was tested. Which cell viability did it give?
Its cell viability is 103%.

With `CC(C(=O)O)c1ccc2c(c1)Cc1cccnc1O2` (stereo unspecified) [Pranoprofen] as the molecule, how does the cell viability read?
The cell viability was 110%.

`CC1C(=O)OC2C(O)C34C5CC(C(C)(C)C)C36C(OC(=O)C6O)OC4(C(=O)O5)C12O` (stereo unspecified) [Ginkgolide B] was tested. Which cell viability did it give?
The cell viability was 114%.

How did the cell viability turn out when `Cc1nc(N(C)C(=O)Cc2ccc(-c3ccccn3)cc2)sc1S(N)(=O)=O` [Pritelivir (BAY 57-1293)] was run?
Its cell viability is 92.1%.

`N[C@@H]1CCCN(c2c(/C=C3\SC(=O)NC3=O)cccc2-c2ccccc2)C1` was tested. Which cell viability did it give?
The cell viability was 81.1%.

Which cell viability does the source give for `CCCCNc1ncc(-c2ccc(CN3CCOCC3)cn2)c(NC2CCC(O)CC2)n1` (stereo unspecified) here?
The cell viability was 88%.

With `CCCc1cc(C(N)=S)ccn1` [Protionamide (Prothionamide)] as the molecule, how does the cell viability read?
Its cell viability is 101%.

How did the cell viability turn out when `CC(C(=O)O)c1ccc2c(c1)CC(=O)c1ccccc1S2` (stereo unspecified) [Zaltoprofen] was run?
The cell viability was 97.7%.

For `COc1ccc2cc1Oc1ccc(cc1)C[C@H]1c3c(cc4c(c3Oc3cc5c(cc3OC)CCN(C)[C@@H]5C2)OCO4)CCN1C` [Cepharanthine], which cell viability is on record?
Its cell viability is 3.74%.

`CC(COc1ccccc1Cc1ccccc1)N1CCCCC1` (stereo unspecified) [Benproperine phosphate] was tested. Which cell viability did it give?
Its cell viability is 91.3%.

With `Nc1nonc1C(=Nc1ccc(F)c(Cl)c1)NO` as the molecule, how does the cell viability read?
The cell viability was 101%.

`CC(C)N(CCC(=O)c1ccc2ccccc2c1)Cc1ccccc1` was tested. Which cell viability did it give?
Its cell viability is 13.9%.

How did the cell viability turn out when `O=C(NCCN1CCOCC1)c1ccc(Cl)cc1` was run?
Its cell viability is 106%.

Which cell viability does the source give for `CCS(=O)(=O)CCn1c([N+](=O)[O-])cnc1C` [Tinidazole] here?
Its cell viability is 100%.

`CCOc1ccc(Cc2cc([C@]34OC[C@](CO)(O3)[C@@H](O)[C@H](O)[C@H]4O)ccc2Cl)cc1` [Ertugliflozin] was tested. Which cell viability did it give?
The cell viability was 104%.

How did the cell viability turn out when `OC[C@H]1O[C@@](CO)(O[C@H]2O[C@H](CO)[C@@H](O)[C@H](O)[C@H]2O)[C@@H](O[C@H]2O[C@H](CO)[C@@H](O)[C@H](O)[C@H]2O)[C@@H]1O` [Melezitose] was run?
The cell viability was 104%.

How did the cell viability turn out when `O=C(O)CCCC[C@@H]1SC[C@@H]2NC(=O)N[C@@H]21` [Biotin (Vitamin B7)] was run?
The cell viability was 96.3%.

`Cc1nnc(C(=O)NC(C)(C)c2nc(C(=O)NCc3ccc(F)cc3)c(O)c(=O)n2C)o1` [Raltegravir (MK-0518)] was tested. Which cell viability did it give?
Its cell viability is 94.6%.

`CCOC(=O)C=Cc1ccc(OC)cc1` [Ethyl 4-Methoxycinnamate] was tested. Which cell viability did it give?
The cell viability was 80%.

How did the cell viability turn out when `CCNC(=O)[C@@H]1CCCN1C(=O)[C@H](CCCN=C(N)N)NC(=O)[C@H](CC(C)C)NC(=O)[C@@H](CC(C)C)NC(=O)[C@H](Cc1ccc(O)cc1)NC(=O)[C@H](CO)NC(=O)[C@H](Cc1c[nH]c2ccccc12)NC(=O)[C@H](Cc1cnc[nH]1)NC(=O)[C@@H]1CCC(=O)N1` [S3718 Leuprolide Acetate.cdx] was run?
The cell viability was 102%.

How did the cell viability turn out when `CCCCOc1ccc(C(=O)Nc2ccc(F)cc2F)cc1` was run?
The cell viability was 91.8%.

Which cell viability does the source give for `O=C(NC1CCN(CCCCC2(C(=O)NCC(F)(F)F)c3ccccc3-c3ccccc32)CC1)c1ccccc1-c1ccc(C(F)(F)F)cc1` [Lomitapide Mesylate] here?
The cell viability was 0.33%.

For `NC(=O)c1cccc(N)c1` [INO-1001 (3-Aminobenzamide)], which cell viability is on record?
Its cell viability is 94.7%.

Which cell viability does the source give for `C=CC(=O)Nc1cc(N2CCN(CC)CC2)ccc1Nc1cc(N(C)C(=O)Nc2c(Cl)c(OC)cc(OC)c2Cl)ncn1` here?
Its cell viability is 28.7%.

Which cell viability does the source give for `COc1cc(C(=O)NC2CCCNC2)cc(OC)c1OC` (stereo unspecified) [Troxipide] here?
Its cell viability is 101%.

With `FC(F)(F)Oc1ccc(-c2ccc3nnc(C(F)(F)F)n3c2)cc1` as the molecule, how does the cell viability read?
Its cell viability is 102%.

For `C[Si](C)(C)CCOCn1ccc2c(-c3cn[nH]c3)ncnc21`, which cell viability is on record?
Its cell viability is 109%.

For `CCCNC(=O)Nc1ccc(Oc2ncnc3cc(OC)c(OC)cc23)cc1Cl`, which cell viability is on record?
Its cell viability is 99.8%.

How did the cell viability turn out when `Cc1nc(=O)c2cc(CN(C)c3ccc(C(=O)N[C@@H](CCC(=O)O)C(=O)O)s3)ccc2[nH]1` [Raltitrexed (Tomudex)] was run?
The cell viability was 58.7%.

How did the cell viability turn out when `Cc1ccc(C)c(OCCCC(C)(C)C(=O)O)c1` [Gemfibrozil (Lopid)] was run?
The cell viability was 108%.

For `O=C1OC(COc2ccccc2[N+](=O)[O-])CC1Cc1ccccc1` (stereo unspecified), which cell viability is on record?
The cell viability was 101%.

`CCC(=O)O[C@@H]1CC(=O)O[C@H](C)C/C=C/C=C/[C@H](O)[C@H](C)C[C@H](CC=O)[C@H](O[C@@H]2O[C@H](C)[C@@H](O[C@H]3C[C@@](C)(O)[C@@H](OC(=O)CC)[C@H](C)O3)[C@H](N(C)C)[C@H]2O)[C@H]1OC` [Midecamycin] was tested. Which cell viability did it give?
Its cell viability is 89.5%.
